Data taken from PubChem BioAssay (NCI).
The panel holds about 79,000 compounds, 15% with a hit somewhere; the sample as a whole holds those more often. Unmarked numbers belong to inactive results. Active and inactive are the calls of the source. No stated cut-off is given here; in the data, active means growth inhibition above about 70%; inactive means the rest.

How the values were obtained:
[1] = NCI Yeast Anticancer Drug Screen. Data for the rad52 strain (AID 147);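 further: 0% = growth of vehicle-treated control cultures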; details: S. cerevisiae rad52 mutant growth inhibition, stronger effect = higher value
Procedure, shortened: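 Here a repair-compromised yeast strain receives each compound; its growth is then quantified and normalised to vehicle-only controls.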

[2] = NCI Yeast Anticancer Drug Screen. Data for the wt1 strain (AID 149);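 further: 0% = growth of vehicle-treated wt1 cultures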; details: S. cerevisiae wt1 strain (SPY 50644) growth inhibition, stronger effect = higher value
Procedure, shortened: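 wt1 strain grown with compound or vehicle; inhibition taken from the growth difference.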

[3] = NCI Yeast Anticancer Drug Screen. Data for the rad50EPP+ strain (AID 151);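 further: 0% = growth of vehicle-treated control cultures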; details: S. cerevisiae rad50 mutant strain, stronger effect = higher value
Procedure, shortened: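 Read-out is yeast growth inhibition relative to vehicle; cells used were the rad50EPP+ strain.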

[4] = NCI Yeast Anticancer Drug Screen. Data for the mgt1 strain (AID 153); details: S. cerevisiae mgt1 mutant growth inhibition, stronger effect = higher value
Procedure, shortened: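 Measured: inhibition of mgt1 yeast growth by compound, normalized to vehicle-treated cultures.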

[5] = NCI Yeast Anticancer Drug Screen. Data for the rad50 strain (AID 155);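 further: 0% = growth of vehicle-only cultures of the same strain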; details: S. cerevisiae rad50 strain growth inhibition, stronger effect = higher value
Procedure, shortened: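 DNA repair mutant yeast, compound exposure, growth read-out; inhibition is taken relative to vehicle.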

[6] = NCI Yeast Anticancer Drug Screen. Data for the mec2-1 strain (AID 157); details: S. cerevisiae mec2-1 strain, stronger effect = higher value
Procedure, shortened: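 Using mec2-1 yeast: add compound, measure growth, express inhibition versus vehicle-treated cultures.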

[7] = NCI Yeast Anticancer Drug Screen. Data for the rad14 strain (AID 159);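 further: 0% = growth of vehicle-treated control cultures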; details: S. cerevisiae rad14 strain growth inhibition, stronger effect = higher value
Procedure, shortened: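 DNA repair-defective yeast, compound-exposed; % growth inhibition derived by comparison with vehicle-treated controls.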

[8] = NCI Yeast Anticancer Drug Screen. Data for the sgs1 mgt1 strain (AID 161);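 further: 0% = growth of cultures given vehicle only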; details: S. cerevisiae sgs1 mgt1 strain, stronger effect = higher value
Procedure, shortened: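 This yeast growth screen uses a strain with defined DNA-repair lesions; compound-treated growth is compared with vehicle-treated growth.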

[9] = NCI Yeast Anticancer Drug Screen. Data for the CLN2oe strain (AID 163);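 further: 0% = growth of vehicle-only control cultures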; details: S. cerevisiae CLN2oe strain, stronger effect = higher value
Procedure, shortened: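 Whole-cell yeast growth assay. A strain engineered for altered cell-cycle control received compound, and inhibition relative to vehicle-treated cultures was recorded.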

[10] = NCI Yeast Anticancer Drug Screen. Data for the cln2 rad14 strain (AID 165);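 further: 0% = growth equal to vehicle treated cultures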; details: S. cerevisiae cln2 rad14 strain, stronger effect = higher value
Procedure, shortened: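 Yeast strain cln2 rad14, bearing defects in cell cycle control and DNA repair, serves as the test system; values reflect growth inhibition compared with vehicle.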

[11] = NCI Yeast Anticancer Drug Screen. Data for the wt2 strain (AID 169);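 further: 0% = growth of vehicle-treated yeast cultures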; details: S. cerevisiae wt2 strain growth inhibition, stronger effect = higher value
Procedure, shortened: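 Treated yeast vs. vehicle-treated yeast: growth inhibition determined.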

[12] = NCI Yeast Anticancer Drug Screen. Data for the mlh1 strain (AID 171);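 further: 0% = growth of vehicle-treated control cultures of the same strain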; details: S. cerevisiae mlh1 strain growth inhibition, stronger effect = higher value
Procedure, shortened: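 A yeast strain with a defined genetic lesion serves as the test organism. Cultures receive compound or vehicle, and growth is measured.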

[13] = NCI Yeast Anticancer Drug Screen. Data for the sgs1 strain (AID 173);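 further: 0% = growth of vehicle-only control cultures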; details: S. cerevisiae sgs1 mutant, stronger effect = higher value
Procedure, shortened: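 A genetically defined yeast mutant is incubated with the test compound, and its growth is compared to that of the same strain given vehicle.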

[14] = NCI Yeast Anticancer Drug Screen. Data for the mlh1 rad18 strain (AID 175); details: S. cerevisiae mlh1 rad18 strain growth inhibition, stronger effect = higher value
Procedure, shortened: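 Steps: expose repair-defective yeast to compound; measure growth; express inhibition against vehicle-treated controls.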

[15] = NCI Yeast Anticancer Drug Screen. Data for the rad18 strain (AID 177); details: S. cerevisiae rad18 mutant growth inhibition, stronger effect = higher value
Procedure, shortened: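 Measured value is growth inhibition of a yeast strain bearing a DNA repair alteration, referenced to vehicle-treated cells.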

[16] = NCI Yeast Anticancer Drug Screen. Data for the bub3 strain (AID 167); details: S. cerevisiae bub3 mutant strain, stronger effect = higher value
Procedure, shortened: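 In this screen, a yeast mutant lacking normal mitotic checkpoint function is challenged with compound. Relative growth versus vehicle gives the inhibition value.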

[17] = at 5.0 µM (retest, dose inferred, filed as 0.5)
[18] = at 50.0 µM (retest, dose inferred, filed as 5.0)

Structure (SMILES): CC(=O)[O][Bi]([c]1ccccc1)[c]1ccccc1
- growth inhibition ([1]; at 1.2 µM): 31%
- growth inhibition ([1]; at 3.7 µM): 41%
- growth inhibition ([1]; at 11.0 µM): 72% (active)
- growth inhibition ([1]; at 33.0 µM): 91% (active)
- growth inhibition ([1]; at 100.0 µM): 94% (active)
- growth inhibition ([2]; at 1.2 µM): 2%
- growth inhibition ([2]; at 3.7 µM): 11%
- growth inhibition ([2]; at 11.0 µM): 23%
- growth inhibition ([2]; at 33.0 µM): 90% (active)
- growth inhibition ([2]; at 100.0 µM): 94% (active)
- growth inhibition ([3]; at 1.2 µM): 31%
- growth inhibition ([3]; at 3.7 µM): 39%
- growth inhibition ([3]; at 11.0 µM): 18%
- growth inhibition ([3]; at 33.0 µM): 20%
- growth inhibition ([3]; at 100.0 µM): 24%
- growth inhibition ([4]; at 1.2 µM): 28%
- growth inhibition ([4]; at 3.7 µM): 30%
- growth inhibition ([4]; at 11.0 µM): 40%
- growth inhibition ([4]; at 33.0 µM): 89% (active)
- growth inhibition ([4]; at 100.0 µM): 95% (active)
- growth inhibition ([5]; at 1.2 µM): 36%
- growth inhibition ([5]; at 3.7 µM): 42%
- growth inhibition [5, 17]: 27%
- growth inhibition ([5]; at 11.0 µM): 73% (active)
- growth inhibition ([5]; at 33.0 µM): 95% (active)
- growth inhibition [5, 18]: 94% (active)
- growth inhibition ([5]; at 50.0 µM): 86% (active)
- growth inhibition ([5]; at 100.0 µM): 95% (active)
- growth inhibition ([6]; at 1.2 µM): 29%
- growth inhibition ([6]; at 3.7 µM): 30%
- growth inhibition [6, 17]: 19%
- growth inhibition ([6]; at 11.0 µM): 40%
- growth inhibition ([6]; at 33.0 µM): 90% (active)
- growth inhibition [6, 18]: 95% (active)
- growth inhibition ([6]; at 50.0 µM): 89.5% (active)
- growth inhibition ([6]; at 100.0 µM): 95% (active)
- growth inhibition ([7]; at 1.2 µM): 39%
- growth inhibition ([7]; at 3.7 µM): 35%
- growth inhibition ([7]; at 11.0 µM): 64%
- growth inhibition ([7]; at 33.0 µM): 95% (active)
- growth inhibition ([7]; at 100.0 µM): 96% (active)
- growth inhibition [8, 17]: 6%
- growth inhibition [8, 18]: 96% (active)
- growth inhibition ([8]; at 50.0 µM): 86.5% (active)
- growth inhibition ([9]; at 1.2 µM): 22%
- growth inhibition ([9]; at 3.7 µM): 16%
- growth inhibition ([9]; at 11.0 µM): 31%
- growth inhibition ([9]; at 33.0 µM): 80% (active)
- growth inhibition ([9]; at 100.0 µM): 91% (active)
- growth inhibition [10, 17]: 7%
- growth inhibition [10, 18]: 95% (active)
- growth inhibition ([10]; at 50.0 µM): 84.7% (active)
- growth inhibition ([11]; at 1.2 µM): 4%
- growth inhibition ([11]; at 3.7 µM): 4%
- growth inhibition ([11]; at 11.0 µM): 79% (active)
- growth inhibition ([11]; at 33.0 µM): 96% (active)
- growth inhibition ([11]; at 100.0 µM): 96% (active)
- growth inhibition ([12]; at 1.2 µM): 28%
- growth inhibition ([12]; at 3.7 µM): 30%
- growth inhibition ([12]; at 11.0 µM): 40%
- growth inhibition ([12]; at 33.0 µM): 89% (active)
- growth inhibition ([12]; at 100.0 µM): 95% (active)
- growth inhibition ([13]; at 1.2 µM): 28%
- growth inhibition ([13]; at 3.7 µM): 30%
- growth inhibition ([13]; at 11.0 µM): 46%
- growth inhibition ([13]; at 33.0 µM): 88% (active)
- growth inhibition ([13]; at 100.0 µM): 95% (active)
- growth inhibition [14, 17]: 42%
- growth inhibition [14, 18]: 93% (active)
- growth inhibition ([14]; at 50.0 µM): 91% (active)
- growth inhibition ([15]; at 1.2 µM): 15%
- growth inhibition ([15]; at 3.7 µM): 30%
- growth inhibition ([15]; at 11.0 µM): 72% (active)
- growth inhibition ([15]; at 33.0 µM): 91% (active)
- growth inhibition ([15]; at 100.0 µM): 94% (active)

Structure (SMILES): O=C1C=CC(=C(c2ccccc2)c2ccccc2)c2ccccc21
- growth inhibition ([1]; at 1.2 µM): 6%
- growth inhibition ([1]; at 3.7 µM): 3%
- growth inhibition ([1]; at 11.0 µM): -4%
- growth inhibition ([1]; at 33.0 µM): 4%
- growth inhibition ([1]; at 100.0 µM): 0%
- growth inhibition ([2]; at 1.2 µM): 0%
- growth inhibition ([2]; at 3.7 µM): 1%
- growth inhibition ([2]; at 11.0 µM): 1%
- growth inhibition ([2]; at 33.0 µM): 2%
- growth inhibition ([2]; at 100.0 µM): 4%
- growth inhibition ([3]; at 1.2 µM): 9%
- growth inhibition ([3]; at 3.7 µM): 7%
- growth inhibition ([3]; at 11.0 µM): 2%
- growth inhibition ([3]; at 33.0 µM): 15%
- growth inhibition ([3]; at 100.0 µM): 8%
- growth inhibition ([4]; at 1.2 µM): 0%
- growth inhibition ([4]; at 3.7 µM): 0%
- growth inhibition ([4]; at 11.0 µM): -1%
- growth inhibition ([4]; at 33.0 µM): -1%
- growth inhibition ([4]; at 100.0 µM): 2%
- growth inhibition ([5]; at 1.2 µM): 7%
- growth inhibition ([5]; at 3.7 µM): 7%
- growth inhibition [5, 17]: 25%
- growth inhibition ([5]; at 11.0 µM): -1%
- growth inhibition ([5]; at 33.0 µM): 8%
- growth inhibition [5, 18]: 91% (active)
- growth inhibition ([5]; at 50.0 µM): -6.5%
- growth inhibition ([5]; at 100.0 µM): 10%
- growth inhibition ([6]; at 1.2 µM): 0%
- growth inhibition ([6]; at 3.7 µM): -1%
- growth inhibition [6, 17]: -1%
- growth inhibition ([6]; at 11.0 µM): 1%
- growth inhibition ([6]; at 33.0 µM): -1%
- growth inhibition [6, 18]: 89% (active)
- growth inhibition ([6]; at 50.0 µM): 15.1%
- growth inhibition ([6]; at 100.0 µM): 2%
- growth inhibition ([7]; at 1.2 µM): 5%
- growth inhibition ([7]; at 3.7 µM): 2%
- growth inhibition ([7]; at 11.0 µM): -2%
- growth inhibition ([7]; at 33.0 µM): 1%
- growth inhibition ([7]; at 100.0 µM): -2%
- growth inhibition [8, 17]: 43%
- growth inhibition [8, 18]: 93% (active)
- growth inhibition ([8]; at 50.0 µM): 6.15%
- growth inhibition ([9]; at 1.2 µM): -1%
- growth inhibition ([9]; at 3.7 µM): -3%
- growth inhibition ([9]; at 11.0 µM): -9%
- growth inhibition ([9]; at 33.0 µM): -8%
- growth inhibition ([9]; at 100.0 µM): -9%
- growth inhibition [10, 17]: 25%
- growth inhibition [10, 18]: 86% (active)
- growth inhibition ([10]; at 50.0 µM): -44.3%
- growth inhibition ([16]; at 1.2 µM): 0%
- growth inhibition ([16]; at 3.7 µM): 1%
- growth inhibition [16, 17]: 53%
- growth inhibition ([16]; at 11.0 µM): 3%
- growth inhibition ([16]; at 33.0 µM): 9%
- growth inhibition [16, 18]: 92% (active)
- growth inhibition ([16]; at 50.0 µM): 25.1%
- growth inhibition ([16]; at 100.0 µM): 21%
- growth inhibition ([12]; at 1.2 µM): 2%
- growth inhibition ([12]; at 3.7 µM): 0%
- growth inhibition ([12]; at 11.0 µM): -3%
- growth inhibition ([12]; at 33.0 µM): 1%
- growth inhibition ([12]; at 100.0 µM): 0%
- growth inhibition ([13]; at 1.2 µM): -11%
- growth inhibition ([13]; at 3.7 µM): -25%
- growth inhibition ([13]; at 11.0 µM): -10%
- growth inhibition ([13]; at 33.0 µM): 10%
- growth inhibition ([13]; at 100.0 µM): 18%
- growth inhibition [14, 17]: 69%
- growth inhibition [14, 18]: 92% (active)
- growth inhibition ([14]; at 50.0 µM): 13.2%
- growth inhibition ([15]; at 1.2 µM): 6%
- growth inhibition ([15]; at 3.7 µM): 4%
- growth inhibition ([15]; at 11.0 µM): 1%
- growth inhibition ([15]; at 33.0 µM): 4%
- growth inhibition ([15]; at 100.0 µM): 2%
